SENP7 inh – blocks the human protease SENP7 | Q9BQF6 | recombinant SENP7, Z-RLRGG-aminoluciferin luminescence, 40 min | inhibition, % at 5 µM | 1.5% of 330,000 active | AID 434973;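 active = inhibition above about 50% at the single test dose, limit read from the data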;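 also: plate controls were DMSO with enzyme for no effect and no enzyme buffer wells for full effect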
HSP90 inh – inhibitors of HSP90 luciferase refolding in rabbit reticulocyte lysate. luciferase refolding luminescence, 3 h. inhibition, % at 5.6 µM. 0.91% of 290,000 active. AID 1789;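 active = inhibition above the screen-wide mean plus 3 SD, computed separately per campaign, cut at about 16% in these data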;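 also: 0% = DMSO wells and 100% = 60 µM geldanamycin wells; inhibitors lower the luminescence because luciferase stays unfolded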
SENP8 block-1 – SENP8 (human) protease inhibition | recombinant SENP8, Nedd8 substrate fluorescence | Q96LD8 | inhibition, % at 20 µM | 0.64% of 360,000 active; in the data active = inhibition mostly above about 40%, no sharp cut-off; inactive = mostly below about 27%
Target sequence (Q96LD8 whole entry, looked up): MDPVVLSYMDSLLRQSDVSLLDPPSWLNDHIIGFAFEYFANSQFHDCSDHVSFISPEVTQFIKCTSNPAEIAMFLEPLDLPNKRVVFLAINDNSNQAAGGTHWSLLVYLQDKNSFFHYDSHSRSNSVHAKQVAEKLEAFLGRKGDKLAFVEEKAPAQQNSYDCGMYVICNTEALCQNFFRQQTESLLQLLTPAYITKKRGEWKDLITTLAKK
SENP8 block-2 – inhibitors of human SENP8 protease; Q96LD8; purified SENP8, Z-RLRGG-aminoluciferin cleavage, luminescence; inhibition, % at 10 µM; 1.2% of 330,000 active; AID 2540; in the data active = inhibition above about 50%
SENP6 block – blocks the human protease SENP6. Recombinant SENP6 catalytic domain, aminoluciferin luminescence. inhibition, % at 10 µM. 1.8% of 330,000 active. AID 2599;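 active = inhibition above about 50% at the single tested dose, limit read from the data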;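 also: plate controls were DMSO wells with enzyme for no effect and DMSO wells lacking enzyme for full effect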
Platelet DG rel – modulates dense granule release in human platelets; inhibition, %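 (compounds screened at 7.5 µM in platelet-rich plasma)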; human platelet-rich plasma, SFLLRN dense granule ATP release, luminescence; 0.22% of 300,000 active;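 active = mean replicate score, as percent of positive control, at or above 50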
SENP8 confirm – human SENP8 inhibition, confirmed | shares compounds with SENP7 inh | AID 488912 | Recombinant SENP8, Z-RLRGG-aminoluciferin luminescence, 60 min | inhibition, % at 12.5 µM | 40% of 6,200 active;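 active = mean inhibition across replicates above about 50%, limit read from the data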
SENP6 conf – confirmation of human SENP6 protease inhibitors. shares compounds with SENP7 inh. 58% of 6,200 active. inhibition, % at 12.5 µM. recombinant SENP6, Z-RLRGG-aminoluciferin luminescence
SENP7 confirm – confirmation of human SENP7 protease inhibitors; shares compounds with SENP7 inh; recombinant SENP7, Z-RLRGG-aminoluciferin luminescence, 40 min; inhibition, % at 12.5 µM; 69% of 6,200 active; AID 488917
Casp3 select – inhibits human caspase-3 in SENP selectivity test | purified caspase-3, Z-DEVD-aminoluciferin luminescence, 60 min | 60% of 6,200 active | shares compounds with SENP7 inh | inhibition, % at 12.5 µM;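 active = mean inhibition above about 50%, limit read from the data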;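 also: plate controls were enzyme with DMSO for no effect and wells without caspase-3 for full effect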
Target sequence (P42574 28-227 limits assumed): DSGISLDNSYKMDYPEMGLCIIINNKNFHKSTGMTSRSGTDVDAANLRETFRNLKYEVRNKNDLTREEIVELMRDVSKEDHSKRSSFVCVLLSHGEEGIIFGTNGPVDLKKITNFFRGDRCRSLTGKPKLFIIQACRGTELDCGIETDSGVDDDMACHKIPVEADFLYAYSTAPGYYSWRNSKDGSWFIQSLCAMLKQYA
SENP luc ctr – interferes with luciferase luminescence in SENP counter-screen | Pre-incubated SENP8/Z-RLRGG-aminoluciferin, luciferase luminescence interference | shares compounds with SENP7 inh | inhibition, % at 12.5 µM | 39% of 6,200 active;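 active = mean inhibition above about 50% when retested at one dose, limit read from the data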;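 also: plate controls were DMSO wells with completed reaction for no effect and substrate without enzyme for full effect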
* hit, by the source's call; · = not tested or not shown. Rows were chosen to be rich in hits. Some 2.8% of all compounds tested hit in one or more screens of this group.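 The calls were made as follows, unless noted: active = mean inhibition above about 50% in the one-dose retest (limit read from the data); inactive = the rest.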

SMILES	SENP7 inh	HSP90 inh	SENP8 block-1	SENP8 block-2	SENP6 block	Platelet DG rel	SENP8 confirm	SENP6 conf	SENP7 confirm	Casp3 select	SENP luc ctr
COc1ccc(-c2cc(C(=O)Nc3ccccc3F)on2)cc1	69.8*	-4.2	-0.7	11.1	35.0	-15.4	21.6	16.4	13.4	16.0	1.0
Brc1ccccc1/C=N/Nc1ccc2ccccc2n1	70.0*	-2.7	-129.0	48.6	74.6*	6.6	40.8	77.8*	91.1*	53.0*	46.0
Cc1cccc(/C(N)=N/OC(=O)CCCc2ccccc2)c1	-0.2	6.6	7.5	39.9	60.2*	-5.8	49.5	52.4*	84.7*	67.8*	20.9
O=C(Nc1ccsc1C(=O)O)c1cccc(Oc2ccccc2)c1	27.8	13.2	14.6	90.7*	93.1*	5.0	94.9*	95.6*	98.7*	78.8*	95.0*
Cc1ccc(C(=O)COC(=O)CCN2C(=O)C3C4C=CC(C5CC45)C3C2=O)cc1 (stereo not given)	2.9	-1.8	10.6	-14.5	-5.8	0.7	·	·	·	·	·
Nc1nnnn1/N=C/c1ccc(F)cc1	-5.2	-1.0	12.4	-15.3	-13.4	0.7	·	·	·	·	·
CC[C@H](C)[C@H]1CNC(=S)N1CC1CCN(CCC23CC4CC(CC(C4)C2)C3)CC1	·	·	3.6	·	·	·	·	·	·	·	·
CC(=O)N1c2ccc(S(=O)(=O)N3CCCC(C(=O)Nc4ccc(F)cc4)C3)cc2CC1C (stereo not given)	-3.5	3.8	11.3	2.5	-4.3	-11.6	·	·	·	·	·
CCOCC(=O)Nc1nc(C)cc(C)n1	-7.7	-3.1	15.0	8.2	3.2	1.5	·	·	·	·	·
O=c1c2ccccc2cnn1-c1ccc(Cl)cc1	57.4*	2.2	-3.6	34.1	58.9*	6.4	23.4	61.5*	73.3*	78.9*	33.2
CC(C)[C@H](NS(=O)(=O)c1ccccc1)C(=O)OCC(=O)NC(=O)c1cccn1C	11.3	3.7	2.9	27.2	60.0*	23.7	47.0	38.4	68.0*	61.0*	8.7
Cn1c(N)c(C#N)c(-c2ccccc2)c(C#N)c1=O	·	·	-15.7	·	·	·	·	·	·	·	·
COC(=O)c1ccccc1NC(=O)c1cccnc1	-1.8	4.0	10.3	5.0	17.7	-3.4	·	·	·	·	·
CC(Oc1ccc2ccccc2c1)C(=O)N/N=C/c1cccnc1 (stereo not given)	-3.1	-3.6	7.2	1.7	-9.2	-2.7	·	·	·	·	·
COc1ccc(CNC(=O)C2CCC(=O)N(C3CCCCCC3)C2)c(OC)c1 (stereo not given)	·	·	2.3	·	·	·	·	·	·	·	·
O=C(Nc1cc([N+](=O)[O-])ccc1O)c1ccc2c(c1)C(=O)N(Cc1ccco1)C2=O	38.1	-1.0	8.1	75.7*	81.6*	0.7	47.2	83.5*	74.4*	77.3*	84.4*
Cc1ccc(C(=O)/C=C/Nc2cccc(O)c2)cc1	49.8	4.0	-67.8	88.3*	93.0*	21.8	9.9	92.7*	100.1*	77.4*	77.6*
COc1ccccc1CNC(=O)c1ccc2c(=O)n3c(nc2c1)CCCCC3	16.5	-7.4	3.6	-3.5	-5.7	-8.5	·	·	·	·	·
O=C(Nc1ccccc1)Nc1ccccc1C(=O)NCc1ccccc1	52.4*	-1.1	-400.3	-3.8	7.2	·	-2.5	-3.0	73.9*	33.8	5.7
O=C(Nc1ccc(Cl)cc1)Nc1ccccc1C(=O)NCc1ccco1	95.9*	3.5	-115.3	84.4*	90.8*	12.6	80.2*	81.3*	98.8*	78.3*	78.0*
COc1ccc(C2c3ccc(O)cc3Oc3ncn4nc(-c5ccccn5)nc4c32)cc1OC (stereo not given)	-6.8	3.0	1.0	-8.7	-19.6	1.2	·	·	·	·	·
Cc1noc(C)c1NC(=O)N(C)C[C@@H]1OCc2cn(nn2)CCCC(=O)N([C@H](C)CO)C[C@H]1C	·	·	1.1	·	·	·	·	·	·	·	·
Cc1noc(NS(=O)(=O)c2ccc(NC(=O)Nc3ccc(Cl)c(Cl)c3)cc2)c1C	15.7	-2.4	20.9	81.7*	86.2*	0.1	89.0*	89.0*	95.0*	50.7*	85.4*
O=C(CN1C(=O)NC2(CCCC2)C1=O)Nc1nc2ccccc2[nH]1	-3.5	·	7.3	5.9	0.4	-3.6	·	·	·	·	·
Cc1ccc(-c2nc(-c3ccncc3)no2)cc1Cl	54.8*	1.3	11.9	23.4	29.9	2.0	22.7	20.2	34.7	38.6	10.8
SMILES	SENP7 inh	HSP90 inh	SENP8 block-1	SENP8 block-2	SENP6 block	Platelet DG rel	SENP8 confirm	SENP6 conf	SENP7 confirm	Casp3 select	SENP luc ctr
COc1ccccc1CCN1CCCC(CN(C)C(=O)CCC(N)=O)C1 (stereo not given)	-17.1	1.1	11.1	-8.1	-19.5	1.7	·	·	·	·	·
Cc1cccc2cc(C(c3nnnn3CC3CCCO3)N3CCc4ccccc4C3)c(=O)[nH]c12 (stereo not given)	48.9	-3.5	·	37.8	67.4*	·	-1.0	27.2	6.2	8.8	2.6
Cc1cccc(OCC(=O)O/N=C(\N)c2ccccn2)c1C	5.4	-2.3	16.0	-5.1	46.8	·	·	·	·	·	·
OCCN=Cc1c(O)[nH]c2ccccc12	14.8	-2.3	15.2	-0.6	-8.5	-1.5	·	·	·	·	·
CC(C)N=C1NN=C(c2ccc(F)cc2)CS1	78.8*	3.1	4.3	73.2*	65.0*	15.1	84.3*	85.1*	99.1*	95.8*	89.0*
O=C(/C=C/c1ccc(-c2ccccc2[N+](=O)[O-])o1)c1ccccc1	·	0.2	1.5	·	·	7.2	·	·	·	·	·
COc1ccc(C2c3ccc(O)cc3Oc3ncn4nc(-c5ccncc5)nc4c32)cc1OC (stereo not given)	-1.8	-0.3	8.4	7.6	67.0*	0.9	11.8	7.9	5.3	1.7	-2.7
CC(C)=CCc1c2c(c3occ(-c4ccc(O)c(O)c4)c(=O)c3c1O)C=CC(C)(C)O2	·	·	26.5	·	·	·	·	·	·	·	·
COc1ccc(C(=O)NNC(=O)CSc2nnc(C3CC3)n2C)cc1	7.9	-7.1	-1.3	1.7	-4.4	0.8	·	·	·	·	·
Clc1nnc(N/N=C/c2ccccc2)c2ccccc12	90.0*	-0.5	8.6	73.6*	94.4*	-2.3	16.4	38.7	65.4*	35.6	20.7
O=C(/C=C/Nc1ccccc1)c1ccc(Oc2ncccn2)cc1	82.1*	0.9	-294.5	64.7*	76.2*	13.7	28.7	58.2*	59.2*	82.4*	13.8
CC(=O)/C=C(\C)Nc1ccc(-c2cnc(-c3ccccc3)o2)cc1	72.0*	-1.7	-492.5	78.2*	76.3*	3.2	29.0	28.4	47.5	22.5	45.2
O=C(Nc1ccc(Br)cc1)c1cc2ccccn2n1	64.0*	-7.0	37.3	70.5*	-7.9	6.0	34.8	35.8	87.5*	64.9*	43.6
COc1ccccc1CNC(=O)COC(=O)CSc1ccc(C)c(C)c1	-1.0	·	-2.0	6.4	-10.4	·	·	·	·	·	·

Assay outcomes (PubChem)
